This note sets out measurements from PubChem BioAssay (NCATS).

Test [1] in a line: qHTS for Inhibitors of Plasmodium falciparum (DD2) proliferation (AID 504314).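 Note: parasite DNA measured by SYBR Green fluorescence after red cell lysis; plate controls were DMSO vehicle for no effect and artemisinin wells for full effect.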 An outline of the steps: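 SYBR Green DNA-fluorescence growth assay: infected RBCs at 0.3% parasitemia, 2.5% hematocrit, 72 h compound exposure, 37C, 5% CO2; overnight lysis with dye at RT; normalized to 0.29 uM artemisinin and vehicle.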
(In qHTS, concentration-response curves come from the screen itself.)

Test [2] is described as follows: qHTS for Inhibitors of Plasmodium falciparum (GB4) proliferation (AID 504315). Note: nearly all actives have a fitted effect of over 50% in size. Note: potency is the fitted concentration of half-maximal effect. A digest of the protocol:
(§1)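 Parasite growth measured as SYBR Green DNA fluorescence (ex 485, em 535 nm) after overnight lysis following 72 h culture at 37 °C, 0.3% parasitemia, 2.5% hematocrit. Values normalized against DMSO and 0.29 uM artemisinin controls, with plate-stack correction.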

Test [3] is described as follows: qHTS for Inhibitors of Plasmodium falciparum (7G8) proliferation (AID 504316). Note: nearly all actives have a fitted effect of over 65% in size. Note: potency is the fitted concentration of half-maximal effect. An outline of the steps:
as §1

Test [4] is described as follows: qHTS for Inhibitors of Plasmodium falciparum (HB3) proliferation (AID 504318).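 Note: 0% = DMSO vehicle and -100% = artemisinin control; nearly all actives have a fitted effect of over 60% in size.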 A digest of the protocol: as §1
Test [5] in a line: qHTS for Inhibitors of Plasmodium falciparum (CP250) proliferation (AID 504320).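 Note: plate controls were DMSO vehicle for no effect and 0.29 µM artemisinin control for full effect.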 A digest of the protocol: as §1
Test [6] deals with Atrial natriuretic peptide receptor 1 (Homo sapiens) (UniProt P16066). The test is described as follows: Natriuretic polypeptide receptor (hNpr1) antagonism - Pilot CMLD screen (AID 1347052; calls by dose curve;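 note: HEK293 cells with hNpr1 stimulated by hNppA peptide at 0.1 nM; cGMP level read as GloSensor luciferase luminescence after agonist stimulation; series mostly up to about 9.2 µM; % is set by controls: 0 for no effect and ±100 for the full control effect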).

Values joined by “and” are separate entries in the source; they are usually repeats but may differ in a detail not shown here. Equal entries are not always repeated. Inconclusive results are not listed. Values without a mark were called inactive. Active and inactive are the calls of the source. Unless noted, calls come from the whole dose curve; as a rule, active = well fitted curve in the direction sought with a large enough effect; inconclusive = small, poorly fitted or top-dose-only effect, or another doubt; inactive = no such curve, though single readings can be large; an effect the other way counts as inactive or inconclusive.

Chain of Atrial natriuretic peptide receptor 1 (Homo sapiens) (P16066 whole entry, looked up): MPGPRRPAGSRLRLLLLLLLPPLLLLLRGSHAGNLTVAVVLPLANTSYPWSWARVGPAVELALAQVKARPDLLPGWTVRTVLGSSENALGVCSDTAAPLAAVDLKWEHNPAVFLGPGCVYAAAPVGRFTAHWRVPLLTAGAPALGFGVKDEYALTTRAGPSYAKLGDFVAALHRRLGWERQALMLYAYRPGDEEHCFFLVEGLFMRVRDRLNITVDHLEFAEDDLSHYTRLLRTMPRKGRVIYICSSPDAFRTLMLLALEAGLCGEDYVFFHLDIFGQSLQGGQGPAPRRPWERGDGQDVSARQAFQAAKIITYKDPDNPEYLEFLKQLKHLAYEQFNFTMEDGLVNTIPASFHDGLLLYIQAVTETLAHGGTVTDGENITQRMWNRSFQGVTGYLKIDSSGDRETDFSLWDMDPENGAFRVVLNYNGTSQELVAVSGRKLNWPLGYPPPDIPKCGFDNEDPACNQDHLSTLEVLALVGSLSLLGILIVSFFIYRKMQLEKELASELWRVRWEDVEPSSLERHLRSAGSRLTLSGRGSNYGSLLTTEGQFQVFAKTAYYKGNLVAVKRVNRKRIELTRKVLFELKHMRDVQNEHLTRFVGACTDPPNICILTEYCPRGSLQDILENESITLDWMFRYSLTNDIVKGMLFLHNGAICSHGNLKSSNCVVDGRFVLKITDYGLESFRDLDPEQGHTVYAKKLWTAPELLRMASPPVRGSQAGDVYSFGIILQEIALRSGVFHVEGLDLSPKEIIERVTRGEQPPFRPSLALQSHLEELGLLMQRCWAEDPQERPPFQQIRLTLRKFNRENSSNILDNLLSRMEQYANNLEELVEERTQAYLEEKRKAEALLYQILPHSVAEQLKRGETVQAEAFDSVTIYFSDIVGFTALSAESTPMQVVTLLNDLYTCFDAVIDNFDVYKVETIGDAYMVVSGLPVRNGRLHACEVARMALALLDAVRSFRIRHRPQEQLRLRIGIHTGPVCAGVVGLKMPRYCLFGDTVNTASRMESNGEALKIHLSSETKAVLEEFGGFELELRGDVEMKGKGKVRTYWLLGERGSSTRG

As to `C=CCN(C)C1=NC(c2ccccc2)C(C(=O)OC)=C(C)N1CCOC` (stereo unspecified), the Potency result in test [1], in test [2], in test [3], in test [4], in test [5] and in test [6] was “inactive” throughout.

As to `COC(=O)N[C@@H](c1cccc(C)c1)[C@@H](C)[N+](=O)[O-]`, the Potency result in test [1], in test [2], in test [3], in test [4], in test [5] and in test [6] was “inactive” each time.

For the compound `COC1=C[C@H](C(=O)NCCNC(C)=O)[C@H](C)[C@@H](c2ccccc2)CC1=O`, the Potency entry in test [1], in test [2], in test [3], in test [4], in test [5] and in test [6] was “inactive” in each case.

With `CCCCc1cc2c(cn1)=C(OC(=O)C1CCCC1)C(C)(OC(=O)CC)C(=O)C=2` (stereo unspecified), the activity, negative = inhibition in test [1] was 0.367% [at 1.12 µM]. In addition, the Potency in test [2] is 1900 nM (active); in test [3], 1.51 µM (active) and 1.69 µM (active). Moreover, the Potency result in test [4], in test [5] and in test [6] was “inactive” throughout.

On to `COC(=O)CC=C[C@@H](C)[C@H](OC)c1cc(OC)ccc1Br`, for which the Potency result in test [1], in test [2], in test [3], in test [4], in test [5] and in test [6] was “inactive” throughout.

As to `COC(=O)CCCC1=CC2=C(c3ccccc3)C(=O)C(C)(OC(=O)C3CCCC3)C(=O)C2=CN1CCCCO` (stereo unspecified), the Potency result in test [1], in test [2], in test [3], in test [4], in test [5] and in test [6] was “inactive” in each case.

`C=CC1(O)C(OC)=CC2C(=O)C1C(c1ccccc1)C2C` (stereo unspecified): the Potency entry in test [1], in test [2], in test [3], in test [4], in test [5] and in test [6] was “inactive” in each case.

As to `C[C@@H]1C=CCC(=O)OC[C@H](C)C(=O)OC[C@H]2O[C@H]1C=C[C@H]2O`, the Potency result in test [1], in test [2], in test [3], in test [4], in test [5] and in test [6] was “inactive” each time.

For the compound `CCN1C(=O)NC(CCc2ccccc2)C(C(C)=O)=C1C` (stereo unspecified), the Potency entry in test [1], in test [2], in test [3], in test [4], in test [5] and in test [6] was “inactive” in each case.

Consider `COc1ccc2c(c1)O[C@@H](c1ccc3c(c1)OCO3)[C@H](O)C2=O`, for which the Potency entry in test [1], in test [2], in test [3], in test [4], in test [5] and in test [6] was “inactive” each time.

As to `C[C@@H]1C[C@H]2CC(=O)N3[C@H](CC(=O)N2[C@H]1c1ccccc1)C[C@@H](C)[C@@H]3c1ccccc1`, the Potency entry in test [1], in test [2], in test [3], in test [4], in test [5] and in test [6] was “inactive” each time.

On to `Cc1ccc(O[C@@H]2[C@H](O)CO[C@H]2C=CC#Cc2ccc(C(C)(C)C)cc2)cc1`, for which the Potency entry in test [1], in test [2], in test [3], in test [4], in test [5] and in test [6] was “inactive” each time.

For `COC(=O)N1C(c2ccccc2)=Cc2ccccc2C1C1(C(=O)OC)CCCC1=O` (stereo unspecified), the Potency entry in test [1], in test [2], in test [3], in test [4], in test [5] and in test [6] was “inactive” in each case.

For the compound `COc1cccc(CC(=O)N2CCc3nc(COc4ccccc4)c4c(c3C2)CO[C@@H](C)C4)c1`, the Potency entry in test [1], in test [2], in test [3], in test [4], in test [5] and in test [6] was “inactive” throughout.

Take `CC#CCN1C(=O)NC(c2ccccc2)C(C(=O)OC)=C1C` (stereo unspecified): the Potency entry in test [1], in test [2], in test [3], in test [4], in test [5] and in test [6] was “inactive” in each case.

For `Cc1cccc(C)c1Nc1oc(-c2ccccc2)nc1-c1ccccc1`, the Potency entry in test [1], in test [2], in test [3], in test [4], in test [5] and in test [6] was “inactive” each time.
